Assay results reported in the supplement of paper PMC10849652.
The full data set covers some 7,900 targets. This sample favours those with a hit. About 0.6% of all pairs of compound and target were hits.

Key:
Assay in all cases: log2 fold change, soluble protein after heating vs DMSO (PISA); higher = thermal stabilisation; K562 cells, 10 uM, 30 min; active = over 0.2 and 3.5 SD of the protein, either way, in both replicates (recomputed)
saracatinib = compound: CN1CCN(CCOc2cc(OC3CCOCC3)c3c(Nc4c(Cl)ccc5c4OCO5)ncnc3c2)CC1 [saracatinib]
In short: (§1)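 K562 cells (2×10^6 cells/mL) were treated with 10 μM compound for 30 min, and aliquots were heated for 3 min over 48°C-58°C. Pooled aliquots were extracted in PBS with 0.5% NP-40 at 4°C, and the supernatant after 21,000xg for 90 min was measured by TMTpro 16plex LC-MS/MS with channel sums equalised. Reported thermal stability, relative to control samples and from duplicates, is a log2 fold change.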

sotrastaurin = compound: CN1CCN(c2nc(C3=C(c4c[nH]c5ccccc45)C(=O)NC3=O)c3ccccc3n2)CC1 [sotrastaurin]
In short: as §1

alvocidib = compound: CN1CC[C@H](c2c(O)cc(O)c3c(=O)cc(-c4ccccc4Cl)oc23)[C@H](O)C1 [alvocidib]
In short: as §1

Tubastatin A = compound: CN1CCc2c(c3ccccc3n2Cc2ccc(C(=O)NO)cc2)C1 [Tubastatin A]
In short: as §1

[1] = compound: CNC(=O)C1=CC=CC=C1NC2=NC(=NC=C2Cl)NC3=C(C=C(C=C3)N4CCOCC4)OC
In short: as §1

defactinib = compound: CNC(=O)c1ccc(Nc2ncc(C(F)(F)F)c(NCc3nccnc3N(C)S(C)(=O)=O)n2)cc1 [defactinib]
In short: as §1

rucaparib = compound: CNCc1ccc(-c2[nH]c3cc(F)cc4c3c2CCNC4=O)cc1 [rucaparib]
In short: as §1

[2] = compound: CNc1nc(-c2ccc3c(N)n[nH]c3c2)cc(N2C[C@@H](C(=O)NC3CCCCC3)CC[C@H]2C)n1
In short: as §1

encorafenib = compound: COC(=O)N[C@@H](C)CNc1nccc(-c2cn(C(C)C)nc2-c2cc(Cl)cc(NS(C)(=O)=O)c2F)n1 [encorafenib]
In short: as §1

[3] = compound: COC(=O)[C@H](CCSC)NC(=O)C1=C(C=C(C=C1)NC[C@H](CS)N)C2=CC=CC=C2
In short: as §1

Measured: log2 fold change

RSPRY1 (UniProt Q96DX4)
Sequence of UniProt Q96DX4 (Q96DX4 whole entry, looked up): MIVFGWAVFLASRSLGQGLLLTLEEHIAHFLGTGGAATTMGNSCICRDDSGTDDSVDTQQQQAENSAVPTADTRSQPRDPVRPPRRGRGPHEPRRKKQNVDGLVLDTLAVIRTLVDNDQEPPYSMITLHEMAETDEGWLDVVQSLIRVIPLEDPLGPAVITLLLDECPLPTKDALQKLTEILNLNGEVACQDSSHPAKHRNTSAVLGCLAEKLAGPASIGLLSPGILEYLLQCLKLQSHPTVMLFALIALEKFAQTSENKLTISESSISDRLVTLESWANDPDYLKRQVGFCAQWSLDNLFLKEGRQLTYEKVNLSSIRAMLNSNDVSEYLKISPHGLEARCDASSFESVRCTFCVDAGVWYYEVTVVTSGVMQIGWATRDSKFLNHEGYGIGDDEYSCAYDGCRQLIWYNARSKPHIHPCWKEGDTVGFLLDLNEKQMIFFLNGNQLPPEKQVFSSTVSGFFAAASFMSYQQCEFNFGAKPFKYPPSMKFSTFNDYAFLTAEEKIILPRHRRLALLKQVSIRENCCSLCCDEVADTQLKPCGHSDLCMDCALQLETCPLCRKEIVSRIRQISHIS
inactive: saracatinib -0.073 | sotrastaurin -0.01 | alvocidib 0.001 | Tubastatin A 0.009 | [1] -0.037 | defactinib 0.013 | rucaparib 0.118 | [2] 0.126 | encorafenib 0.04 | [3] 0.009

RAB3IL1 (UniProt Q8TBN0)
inactive: saracatinib 0.007 | sotrastaurin -0.02 | alvocidib 0.06 | Tubastatin A -0.02 | [1] 0.023 | defactinib -0.042 | rucaparib -0.005 | [2] 0.001 | encorafenib -0.03 | [3] -0.022

RPL38 (UniProt P63173)
inactive: saracatinib -0.018 | sotrastaurin 0.01 | alvocidib 0.088 | Tubastatin A 0.014 | [1] 0.027 | defactinib 0.126 | rucaparib 0.093 | [2] 0.044 | encorafenib 0.003 | [3] 0.037

RPS13 (UniProt P62277)
inactive: saracatinib -0.149 | sotrastaurin 0 | alvocidib 0.287 | Tubastatin A 0.106 | [1] 0.097 | defactinib 0.339 | rucaparib 0.261 | [2] 0.111 | encorafenib 0.137 | [3] 0.031

RIC8A isoform 3 (UniProt Q9NPQ8)
Sequence of UniProt Q9NPQ8 (Q9NPQ8 whole entry, looked up): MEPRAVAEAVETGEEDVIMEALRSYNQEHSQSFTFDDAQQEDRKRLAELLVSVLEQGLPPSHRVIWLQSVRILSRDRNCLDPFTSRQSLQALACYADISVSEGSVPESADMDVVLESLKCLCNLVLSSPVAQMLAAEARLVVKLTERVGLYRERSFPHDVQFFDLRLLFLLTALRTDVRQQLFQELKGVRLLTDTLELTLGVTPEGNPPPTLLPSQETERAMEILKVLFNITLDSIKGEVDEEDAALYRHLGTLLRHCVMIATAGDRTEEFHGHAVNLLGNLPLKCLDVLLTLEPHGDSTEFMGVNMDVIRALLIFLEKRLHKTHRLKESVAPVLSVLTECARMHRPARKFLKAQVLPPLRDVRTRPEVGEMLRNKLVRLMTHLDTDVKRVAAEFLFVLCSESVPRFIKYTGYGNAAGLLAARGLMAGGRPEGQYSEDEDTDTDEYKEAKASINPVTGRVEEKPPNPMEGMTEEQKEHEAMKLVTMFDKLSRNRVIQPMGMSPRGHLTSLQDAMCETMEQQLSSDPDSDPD
inactive: saracatinib 0.008 | sotrastaurin -0.223 | alvocidib -0.157 | Tubastatin A 0.108 | [1] -0.096 | defactinib -0.175 | rucaparib 0.198 | [2] -0.087 | encorafenib 0.287 | [3] -0.12

SHCBP1 (UniProt Q8NEM2)
inactive: saracatinib -0.044 | sotrastaurin 0.017 | alvocidib -0.07 | Tubastatin A 0.174 | [1] -0.061 | defactinib -0.194 | rucaparib -0.104 | [2] -0.081 | encorafenib 0.149 | [3] -0.018

RNF220 (UniProt Q5VTB9)
inactive: saracatinib 0.012 | sotrastaurin 0.022 | alvocidib -0.066 | Tubastatin A 0.066 | [1] -0.008 | defactinib -0.059 | rucaparib -0.043 | [2] -0.038 | encorafenib 0.031 | [3] 0.015

SLC12A9 (UniProt Q9BXP2)
Sequence of UniProt Q9BXP2 (Q9BXP2 whole entry, looked up): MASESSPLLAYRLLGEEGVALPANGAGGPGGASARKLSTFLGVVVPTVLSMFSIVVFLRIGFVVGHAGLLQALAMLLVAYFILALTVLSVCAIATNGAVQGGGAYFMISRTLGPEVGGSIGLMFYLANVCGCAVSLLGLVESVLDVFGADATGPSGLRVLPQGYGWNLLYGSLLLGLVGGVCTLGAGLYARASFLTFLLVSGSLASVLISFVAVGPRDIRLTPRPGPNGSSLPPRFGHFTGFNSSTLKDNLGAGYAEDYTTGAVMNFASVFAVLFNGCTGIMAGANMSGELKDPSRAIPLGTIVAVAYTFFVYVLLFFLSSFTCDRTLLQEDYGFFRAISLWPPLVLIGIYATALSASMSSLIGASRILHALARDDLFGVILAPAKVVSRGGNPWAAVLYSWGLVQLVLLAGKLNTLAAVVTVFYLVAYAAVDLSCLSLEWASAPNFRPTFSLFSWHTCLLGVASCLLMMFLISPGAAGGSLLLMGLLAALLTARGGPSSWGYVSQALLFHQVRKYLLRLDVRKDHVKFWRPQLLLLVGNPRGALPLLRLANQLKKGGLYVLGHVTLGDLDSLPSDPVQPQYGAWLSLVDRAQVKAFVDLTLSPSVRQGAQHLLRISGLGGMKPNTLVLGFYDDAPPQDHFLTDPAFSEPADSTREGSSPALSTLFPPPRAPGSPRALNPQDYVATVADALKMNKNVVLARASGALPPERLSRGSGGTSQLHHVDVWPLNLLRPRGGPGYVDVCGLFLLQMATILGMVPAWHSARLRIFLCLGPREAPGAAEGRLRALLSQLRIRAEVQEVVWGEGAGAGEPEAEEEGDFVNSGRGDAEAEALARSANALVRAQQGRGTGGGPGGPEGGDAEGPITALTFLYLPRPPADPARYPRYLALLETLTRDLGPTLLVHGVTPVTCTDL
inactive: saracatinib 0.102 | sotrastaurin 0.016 | alvocidib -0.094 | Tubastatin A -0.09 | [1] -0.016 | defactinib -0.043 | rucaparib -0.073 | [2] -0.068 | encorafenib -0.017 | [3] -0.01

SEC24A (UniProt O95486)
inactive: saracatinib 0.002 | sotrastaurin -0.055 | alvocidib -0.071 | Tubastatin A 0.03 | [1] 0.032 | defactinib -0.013 | rucaparib 0.002 | [2] -0.033 | encorafenib 0.091 | [3] -0.009

RFC3 (UniProt P40938)
inactive: saracatinib -0.021 | sotrastaurin 0.032 | alvocidib -0.036 | Tubastatin A 0.023 | [1] 0.031 | defactinib -0.052 | rucaparib -0.011 | [2] 0.007 | encorafenib 0.062 | [3] -0.058

RCOR3 isoform 3 (UniProt Q9P2K3)
inactive: saracatinib -0.142 | sotrastaurin -0.011 | alvocidib -0.15 | Tubastatin A 0.142 | [1] -0.019 | defactinib -0.073 | rucaparib 0.075 | [2] -0.044 | encorafenib 0.026 | [3] -0.062

SLC12A5 (UniProt Q9H2X9)
inactive: saracatinib -0.152 | sotrastaurin 0.053 | alvocidib -0.067 | Tubastatin A -0.072 | [1] -0.007 | defactinib 0.08 | rucaparib -0.138 | [2] 0.148 | encorafenib 0.044 | [3] 0.075

RPA3 (UniProt P35244)
Sequence of UniProt P35244 (P35244 whole entry, looked up): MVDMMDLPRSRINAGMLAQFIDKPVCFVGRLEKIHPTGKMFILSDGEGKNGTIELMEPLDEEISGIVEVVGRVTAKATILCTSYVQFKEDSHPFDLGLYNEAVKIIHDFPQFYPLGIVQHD
inactive: saracatinib 0.015 | sotrastaurin -0.014 | alvocidib -0.04 | Tubastatin A 0.022 | [1] 0.181 | defactinib -0.054 | rucaparib -0.048 | [2] 0.015 | encorafenib 0.06 | [3] 0.014

SCPEP1 (UniProt Q9HB40)
inactive: saracatinib -0.029 | sotrastaurin 0.031 | alvocidib -0.009 | Tubastatin A -0.012 | [1] 0.021 | defactinib 0.005 | rucaparib 0.064 | [2] -0.022 | encorafenib -0.025 | [3] -0.004

SACM1L (UniProt Q9NTJ5)
Sequence of UniProt Q9NTJ5 (Q9NTJ5 whole entry, looked up): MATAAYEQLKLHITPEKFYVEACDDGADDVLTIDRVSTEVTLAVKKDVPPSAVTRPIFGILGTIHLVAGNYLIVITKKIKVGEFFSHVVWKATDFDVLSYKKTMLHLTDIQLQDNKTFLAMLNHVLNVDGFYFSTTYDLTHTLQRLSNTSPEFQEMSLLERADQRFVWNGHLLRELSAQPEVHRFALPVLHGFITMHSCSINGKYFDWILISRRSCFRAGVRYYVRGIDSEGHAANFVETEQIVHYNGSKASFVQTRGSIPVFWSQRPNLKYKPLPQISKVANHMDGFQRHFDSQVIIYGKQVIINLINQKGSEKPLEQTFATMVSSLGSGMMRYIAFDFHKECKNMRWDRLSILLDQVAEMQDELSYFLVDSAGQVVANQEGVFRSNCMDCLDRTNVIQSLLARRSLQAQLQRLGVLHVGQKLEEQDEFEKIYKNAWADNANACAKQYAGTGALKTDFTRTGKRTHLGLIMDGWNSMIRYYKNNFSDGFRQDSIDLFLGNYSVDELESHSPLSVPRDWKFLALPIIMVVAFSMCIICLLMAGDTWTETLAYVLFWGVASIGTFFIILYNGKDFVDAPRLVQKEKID
inactive: saracatinib 0.004 | sotrastaurin 0.003 | alvocidib -0.098 | Tubastatin A -0.026 | [1] 0.042 | defactinib -0.08 | rucaparib -0.062 | [2] 0.007 | encorafenib 0.034 | [3] -0.046

SENP6 (UniProt Q9GZR1)
inactive: saracatinib 0.028 | sotrastaurin -0.008 | alvocidib -0.062 | Tubastatin A 0.063 | [1] -0.018 | defactinib -0.131 | rucaparib 0.003 | [2] -0.034 | encorafenib 0.016 | [3] 0

RPS27A (UniProt P62979)
inactive: saracatinib 0.029 | sotrastaurin 0.107 | alvocidib 0.136 | Tubastatin A -0.013 | [1] 0.05 | defactinib 0.227 | rucaparib 0.105 | [2] 0.043 | encorafenib -0.007 | [3] 0.156

RBM17 (UniProt Q96I25)
Sequence of UniProt Q96I25 (Q96I25 whole entry, looked up): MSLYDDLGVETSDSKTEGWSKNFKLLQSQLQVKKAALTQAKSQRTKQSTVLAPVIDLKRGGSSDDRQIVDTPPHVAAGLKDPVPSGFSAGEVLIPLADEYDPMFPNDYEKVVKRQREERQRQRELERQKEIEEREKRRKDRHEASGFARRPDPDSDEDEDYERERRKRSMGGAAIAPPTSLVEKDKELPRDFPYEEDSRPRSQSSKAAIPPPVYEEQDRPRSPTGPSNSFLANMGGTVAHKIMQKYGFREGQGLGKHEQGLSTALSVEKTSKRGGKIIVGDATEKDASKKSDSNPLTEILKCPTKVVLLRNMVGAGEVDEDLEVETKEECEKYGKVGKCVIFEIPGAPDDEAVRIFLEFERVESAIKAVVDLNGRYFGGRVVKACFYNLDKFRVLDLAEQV
inactive: saracatinib 0.005 | sotrastaurin -0.039 | alvocidib -0.018 | Tubastatin A 0.065 | [1] -0.03 | defactinib -0.174 | rucaparib 0.055 | [2] -0.025 | encorafenib 0.05 | [3] -0.044

RSRC2 (UniProt Q7L4I2)
Sequence of UniProt Q7L4I2 (Q7L4I2 whole entry, looked up): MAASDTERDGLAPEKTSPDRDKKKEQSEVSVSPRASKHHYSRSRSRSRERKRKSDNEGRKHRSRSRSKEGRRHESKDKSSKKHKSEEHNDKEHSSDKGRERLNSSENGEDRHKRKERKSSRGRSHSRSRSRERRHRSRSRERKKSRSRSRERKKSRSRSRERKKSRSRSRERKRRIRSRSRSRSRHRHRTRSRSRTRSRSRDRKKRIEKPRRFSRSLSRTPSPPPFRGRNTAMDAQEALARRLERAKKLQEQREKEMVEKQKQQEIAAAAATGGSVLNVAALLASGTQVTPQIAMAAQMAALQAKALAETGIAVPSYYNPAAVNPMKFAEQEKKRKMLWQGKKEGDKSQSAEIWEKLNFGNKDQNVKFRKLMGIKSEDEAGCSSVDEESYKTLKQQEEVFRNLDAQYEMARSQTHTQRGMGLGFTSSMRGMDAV
inactive: saracatinib 0.015 | sotrastaurin 0.049 | alvocidib 0.055 | Tubastatin A -0.055 | [1] -0.125 | defactinib -0.048 | rucaparib -0.004 | [2] -0.016 | encorafenib -0.005 | [3] 0.024

SCO2 (UniProt O43819)
Sequence of UniProt O43819 (O43819 whole entry, looked up): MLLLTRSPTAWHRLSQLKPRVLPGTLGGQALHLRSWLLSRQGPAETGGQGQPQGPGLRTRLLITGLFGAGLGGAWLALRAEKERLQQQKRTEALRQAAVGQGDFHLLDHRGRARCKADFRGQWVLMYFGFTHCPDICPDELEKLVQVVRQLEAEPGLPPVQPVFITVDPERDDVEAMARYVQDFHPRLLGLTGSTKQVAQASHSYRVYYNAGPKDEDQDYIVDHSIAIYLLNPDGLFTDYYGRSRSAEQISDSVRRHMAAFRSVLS
inactive: saracatinib 0.034 | sotrastaurin 0.087 | alvocidib 0.006 | Tubastatin A 0.016 | [1] -0.042 | defactinib 0.017 | rucaparib 0.087 | [2] -0.004 | encorafenib 0.003 | [3] -0.124

SESN2 (UniProt P58004)
inactive: saracatinib -0.009 | sotrastaurin -0.222 | alvocidib -0.147 | Tubastatin A 0.131 | [1] 0.039 | defactinib -0.229 | rucaparib 0.044 | [2] 0.09 | encorafenib 0.041 | [3] -0.121

RCOR1 (UniProt Q9UKL0)
inactive: saracatinib -0.011 | sotrastaurin -0.047 | alvocidib -0.066 | Tubastatin A 0.028 | [1] -0.017 | defactinib -0.119 | rucaparib -0.005 | [2] 0.073 | encorafenib 0 | [3] -0.002

RNF14 (UniProt Q9UBS8)
Sequence of UniProt Q9UBS8 (Q9UBS8 whole entry, looked up): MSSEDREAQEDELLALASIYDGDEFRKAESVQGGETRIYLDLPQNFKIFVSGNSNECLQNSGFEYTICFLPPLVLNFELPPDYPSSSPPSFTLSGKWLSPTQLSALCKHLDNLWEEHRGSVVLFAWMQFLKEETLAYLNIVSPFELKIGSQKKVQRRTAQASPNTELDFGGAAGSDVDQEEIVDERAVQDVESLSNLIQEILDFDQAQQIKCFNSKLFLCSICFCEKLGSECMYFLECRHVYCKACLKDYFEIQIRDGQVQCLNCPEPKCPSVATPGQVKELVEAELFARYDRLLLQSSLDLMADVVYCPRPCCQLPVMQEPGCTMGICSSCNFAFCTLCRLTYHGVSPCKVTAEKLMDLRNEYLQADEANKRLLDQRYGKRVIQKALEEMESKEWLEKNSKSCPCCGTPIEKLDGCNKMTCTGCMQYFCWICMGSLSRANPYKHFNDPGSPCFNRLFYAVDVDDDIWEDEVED
inactive: saracatinib -0.02 | sotrastaurin -0.042 | alvocidib -0.112 | Tubastatin A -0.014 | [1] 0.007 | defactinib -0.096 | rucaparib -0.015 | [2] -0.043 | encorafenib -0.027 | [3] 0.042

SDHC (UniProt Q99643)
inactive: saracatinib 0.074 | sotrastaurin -0.201 | alvocidib -0.006 | Tubastatin A -0.134 | [1] 0.04 | defactinib -0.062 | rucaparib -0.012 | [2] -0.159 | encorafenib 0.029 | [3] 0.159

RPRD1B (UniProt Q9NQG5)
inactive: saracatinib -0.014 | sotrastaurin -0.126 | alvocidib -0.082 | Tubastatin A -0.039 | [1] 0.055 | defactinib -0.09 | rucaparib -0.116 | [2] -0.011 | encorafenib 0.04 | [3] -0.004

SFXN5 (UniProt Q8TD22)
inactive: saracatinib 0.106 | sotrastaurin -0.014 | alvocidib -0.098 | Tubastatin A -0.053 | [1] 0.019 | defactinib 0.017 | rucaparib -0.043 | [2] -0.038 | encorafenib -0.053 | [3] 0.045

RCN3 (UniProt Q96D15)
inactive: saracatinib 0.033 | sotrastaurin 0.107 | alvocidib -0.133 | Tubastatin A 0.153 | [1] -0.076 | defactinib 0.096 | rucaparib 0.038 | [2] -0.309 | encorafenib 0.054 | [3] 0.087

RRP12 (UniProt Q5JTH9)
inactive: saracatinib -0.024 | sotrastaurin -0.118 | alvocidib 0.233 | Tubastatin A 0.125 | [1] -0.057 | defactinib -0.006 | rucaparib 0.183 | [2] -0.005 | encorafenib 0.138 | [3] 0.076

RNF187 (UniProt Q5TA31)
Sequence of UniProt Q5TA31 (Q5TA31 whole entry, looked up): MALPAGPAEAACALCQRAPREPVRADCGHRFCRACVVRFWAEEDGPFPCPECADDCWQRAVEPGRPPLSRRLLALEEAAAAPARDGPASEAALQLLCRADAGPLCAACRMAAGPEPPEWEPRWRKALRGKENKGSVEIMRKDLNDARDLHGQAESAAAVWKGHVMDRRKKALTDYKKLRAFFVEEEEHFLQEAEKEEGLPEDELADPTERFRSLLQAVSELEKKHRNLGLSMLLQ
inactive: saracatinib -0.069 | sotrastaurin 0.001 | alvocidib -0.092 | Tubastatin A 0.196 | [1] -0.084 | defactinib -0.047 | rucaparib -0.139 | [2] 0.05 | encorafenib -0.042 | [3] -0.05

RECQL (UniProt P46063)
inactive: saracatinib 0.053 | sotrastaurin -0.012 | alvocidib -0.073 | Tubastatin A 0.021 | [1] 0.061 | defactinib -0.071 | rucaparib -0.002 | [2] -0.013 | encorafenib 0.026 | [3] -0.026

SCAF11 (UniProt Q99590)
inactive: saracatinib 0.075 | sotrastaurin 0.227 | Tubastatin A -0.052 | [1] -0.077 | rucaparib 0.35 | [2] -0.052 | encorafenib 0.042 | [3] 0.188
active: alvocidib 1.25 | defactinib 0.579

SLC1A5 (UniProt Q15758)
inactive: saracatinib 0 | sotrastaurin 0.064 | alvocidib -0.027 | Tubastatin A -0.023 | [1] -0.09 | defactinib -0.01 | rucaparib -0.015 | [2] 0.033 | encorafenib -0.045 | [3] 0.058

RRAS2 isoform 4 (UniProt P62070)
Sequence of UniProt P62070 (P62070 whole entry, looked up): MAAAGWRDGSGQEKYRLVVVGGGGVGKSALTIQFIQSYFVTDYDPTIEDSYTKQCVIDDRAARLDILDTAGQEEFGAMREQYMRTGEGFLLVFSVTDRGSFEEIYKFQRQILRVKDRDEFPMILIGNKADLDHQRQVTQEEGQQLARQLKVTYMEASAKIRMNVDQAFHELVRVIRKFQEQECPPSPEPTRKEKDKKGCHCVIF
inactive: saracatinib 0.069 | sotrastaurin 0.075 | alvocidib 0.024 | Tubastatin A 0.014 | [1] -0.001 | defactinib -0.016 | rucaparib 0 | [2] 0.05 | encorafenib -0.011 | [3] 0.004

RBIS (UniProt Q8N0T1)
Sequence of UniProt Q8N0T1 (Q8N0T1 whole entry, looked up): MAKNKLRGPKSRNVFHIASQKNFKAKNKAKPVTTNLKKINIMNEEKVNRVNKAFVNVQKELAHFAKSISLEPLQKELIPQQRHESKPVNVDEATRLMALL
inactive: saracatinib 0.054 | sotrastaurin -0.002 | alvocidib 0.059 | Tubastatin A 0.037 | [1] -0.026 | defactinib 0.058 | rucaparib -0.048 | [2] -0.037 | encorafenib 0.022 | [3] 0.03
